# Rows were chosen to be rich in hits. Some 2.2% of all compounds tested hit in one or more screens of this group.
# IEC-6 tox = cytotoxicity in IEC-6 intestinal epithelial cells, primary screen, cytotoxicity control for KLF5 inhibitor project, cell-based, luminescence | IEC-6 cytotoxicity, luminescence viability | inhibition, % at 5 µM | 0.78% of 290,000 active; in the data active = inhibition above about 22%
# KLF5 inhibitor = KLF5 expression inhibitors, primary screen, DLD-1 cells, luminescence; DLD-1 KLF5 promoter-luciferase reporter; inhibition, % at 5 µM; 0.23% of 290,000 active;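 active = inhibition above a per-plate limit of that plate's mean compound inhibition plus 3 SD, cut at about 60% in these data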;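 also: higher means less KLF5 promoter-driven luciferase light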
# APP 5UTR inh = inhibitors of APP translation via 5'UTR reporter, primary screen, APP 5'UTR luciferase, SH-SY5Y cells; AID 1285, 2008; 0.82% of 190,000 active; inhibition, % at 2 µM; SH-SY5Y APP 5'UTR-luciferase reporter, luminescence;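 active = inhibition above a set limit, derived from the sample mean plus 3 SD, cut at about 45% in these data; inconclusive = one replicate passes the limit while the other fails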
# aSyn 5UTR inh = MLPCN primary screen, SNCA 5' untranslated region | inhibition, % (tested at 7.5 µM) | 0.82% of 300,000 active | alpha-synuclein 5'UTR reporter, inhibitor activity; in the data active = inhibition above about 60%; inconclusive = no clear call, values can overlap the other calls;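 also: H4 neuroglioblastoma cells stably carrying SNCA 5'UTR luciferase fusion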
# BaF3 parental = parental Ba/F3 cell viability inhibition, counter-screen for JAK2V617F inhibitor project, murine pro-B, CellTiter-Glo luminescence | inhibition, % at 5.6 µM | 1.1% of 220,000 active | CellTiter-Glo ATP luminescence;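 active = inhibition above a per-campaign cutoff, the mean inhibition of all tested compounds plus 3 SD, cut at about 27% in these data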
# Ba/F3 V617F tox = reduced viability of JAK2V617F-dependent Ba/F3 cells, primary screen, JAK2V617F inhibitor project, cell-based, Ba/F3 EpoR-JAK2V617F, luminescence; 1.1% of 220,000 active; ATP luminescence; AID 1446, 2008; inhibition, % at 5.6 µM;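 active = inhibition above the campaign mean plus 3 SD over all tested compounds, cut at about 24% in these data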;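 also: cytokine-independent growth of Ba/F3 cells driven by EpoR plus mutant JAK2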
# Hits are given with their value; i = inactive; ? = inconclusive; nt = not tested or not shown.
SMILES,IEC-6 tox,KLF5 inhibitor,APP 5UTR inh,aSyn 5UTR inh,BaF3 parental,Ba/F3 V617F tox
CCC(C)(C)c1ccc(OCCCC[n+]2ccc(C)cc2)c(C(C)(C)CC)c1,i,i,i,i,103,102
CCc1nnc(NC(=O)c2cccc(C(=O)Nc3nnc(CC)s3)n2)s1,93,i,85,66,i,i
COc1ccc(-c2coc3cc4oc(=O)cc(-c5ccccc5)c4cc23)cc1F,i,i,89.7,112.9,i,i
Cc1ccc(NC(=O)CN(C)C(=O)Cn2ncc(Cl)c(Cl)c2=O)cc1,i,i,96,82,i,i
CC(=NCc1cccc(Cl)c1)c1nc(-c2ccco2)oc1O,i,i,i,i,49,53
COc1ccc(-c2c[n+]3c(n2-c2ccccc2)SCC3)cc1,i,i,nt,i,61,73
N#C/C(=C\c1cn(Cc2ccccc2)c2ccccc12)C(=O)NCc1ccco1,i,i,i,68,i,i
O=C(O)CCC(=O)N1CCc2cc(S(=O)(=O)NCc3ccc(Cl)cc3)ccc21,i,i,nt,i,nt,nt
CCC(C)Nc1nc(N)c([N+](=O)[O-])c(NCc2ccccc2)n1 (configuration not stated),i,i,nt,65,nt,nt
O=C1c2ccccc2C(=O)c2c1ncn2-c1ccccc1,i,i,i,70,i,i
CCOCCn1c(CN2CCN(C(c3ccccc3)c3ccccc3)CC2)nc2c1c(=O)n(C)c(=O)n2C,i,i,nt,i,nt,nt
COc1ccc(/C=C2\CN(Cc3ccccc3)C/C(=C\c3ccc(OC)cc3OC)C2=O)c(OC)c1,i,i,i,i,i,i
COCn1c(-c2ccc(OC)cc2)nc2ccccc21,i,i,i,i,i,i
Cc1cc(=O)[nH]c(N/N=C/c2ccccc2C(F)(F)F)n1,i,i,i,i,i,i
NC(=O)c1ccc(NC(=O)COc2ccc([N+](=O)[O-])cc2Cl)cc1,i,i,i,i,i,i
Cc1cccc(CC(=O)Nc2cccnc2)c1,i,i,nt,i,nt,nt
COc1ccc(OCC(O)CN2CCC(CN3C(=O)c4cccc5cccc(c45)C3=O)CC2)cc1 (configuration not stated),nt,nt,nt,i,nt,nt
O=C(COc1ccc(C(=O)c2ccccc2)cc1)NCc1ccc(F)cc1,41,i,i,113,i,i
CCOc1ccc(NS(=O)(=O)c2ccc(NC(=O)C3CCCO3)cc2)cc1 (configuration not stated),i,i,i,i,i,i
Cc1cccc2cc3c(N)c(C(=O)N4CCOCC4)sc3nc12,i,i,84.6,i,59.1,59.0
c1ccc(-c2nnc(-c3ccccn3)s2)nc1,i,i,nt,78,i,i
CCn1c(C)[n+](Cc2ccccc2)c2ccc(Cl)cc21,i,i,i,i,33,28
Brc1ccc(C2C3=C(Nc4ncnn42)c2ccccc2OC3c2ccncc2)cc1 (configuration not stated),i,i,i,70.5,i,i
Clc1ccc(Cn2c(/C=C/c3ccco3)nc3ccccc32)cc1,i,i,i,i,27.0,i
Cc1ccc(S(=O)(=O)N(C)C)cc1NC(=O)c1cc(-c2ccco2)nc2ccccc12,i,i,nt,i,nt,nt
SMILES,IEC-6 tox,KLF5 inhibitor,APP 5UTR inh,aSyn 5UTR inh,BaF3 parental,Ba/F3 V617F tox
Cc1cc(OCCSc2nnc(-c3cccs3)n2C)ccc1Cl,i,i,i,i,i,i
OC(CNCCc1ccc(Cl)cc1)COCc1ccco1 (configuration not stated),i,i,i,i,94,i
Cc1nc2scc(-c3ccccc3)c2c(=O)n1N=C1C=CC(=O)C=C1,i,i,80,i,i,49
COCCN(C(=O)Cc1coc2cc(C)c(C)cc12)c1c(N)n(Cc2ccccc2)c(=O)[nH]c1=O,nt,nt,nt,i,nt,nt
O=C(Cn1nnc(-c2ccc(Cl)cc2)n1)NC1CC2CCC1C2 (configuration not stated),i,i,i,i,94,i
Cc1ccc2cc(C#N)c(N3CCCN(C(=S)NCCCN(C)C)CC3)nc2c1,i,i,nt,i,nt,nt
CCn1c(C)c(P(c2ccccc2)c2ccccc2)[n+]2ccccc12,i,i,i,i,70.0,68.7
CC1CCCN(S(=O)(=O)c2ccc(S(=O)(=O)NC(C)c3cccs3)cc2)C1 (configuration not stated),i,i,i,nt,i,i
CC(C)(C)n1nc(-c2ccc(F)cc2)c2c(N)ncnc21,i,i,i,71,i,i
COc1ccc2nc(NCc3ccccc3)[nH]c2c1,i,i,i,i,i,i
COc1ccc2ccccc2c1/C=N/NC(=S)Nc1cc(S(=O)(=O)N2CCOCC2)ccc1N1CCOCC1,i,i,i,i,i,i
CCN(CC)CCOC(=O)C(Cc1ccco1)Cc1cccc2ccccc12 (configuration not stated),nt,nt,nt,104.1,nt,nt

# Screening data deposited in PubChem BioAssay by several laboratories.
